The record followed here is PubChem BioAssay (Tox21).

Assay [1] addresses Peroxisome proliferator-activated receptor delta (Homo sapiens) (UniProt Q03181). As to the kind of experiment: qHTS assay to identify small molecule agonists of the peroxisome proliferator-activated receptor delta (PPARd) signaling pathway (AID 743212; calls by dose curve;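 further: HEK293H cells with PPARd UAS beta-lactamase reporter GeneBLAzer system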). In short, it runs like this: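 Beta-lactamase reporter read by fluorescence (LiveBLAzer B/G FRET, 2 h, room temperature). Test agents, in DMSO, incubated at 37 C with PPARd-bla HEK293H cells.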

Assay [2] is described as follows: qHTS assay to identify small molecule antagonists of the peroxisome proliferator-activated receptor delta (PPARd) signaling pathway - cell viability counter screen (AID 743213). Further: nearly all actives have a fitted effect of over 50% in size. Further: potency means the concentration at half of the fitted maximal effect. The procedure, abridged: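 Cytotoxicity counter screen: CellTiter-Glo luminescence read 30 min after addition, in the same wells as the reporter assay. There, PPARd UAS-bla HEK293H cells (3000/well) were treated 17 h at 37 C with compound and 300 nM L165041.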

Assay [3] can be described thus: qHTS assay to identify small molecule agonists of the farnesoid-X-receptor (FXR) signaling pathway - cell viability counter screen (AID 743218). Further: nearly all actives have a fitted effect of over 45% in size. Further: potency means the concentration at half of the fitted maximal effect. The procedure, abridged:
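Viability counter screen in the same wells: CellTiter-Glo luminescence, 30 min room-temperature incubation, measured after the beta-lactamase read. Cells were GeneBLAzer FXR-UAS-bla HEK 293T, compound-treated 16 h at 37C.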

For assay [4], the target named is Vitamin D3 receptor (Homo sapiens) (UniProt P11473). As to the kind of experiment: qHTS assay to identify small molecule agonists of the vitamin D receptor (VDR) signaling pathway (AID 743222; calls by dose curve). In short, it runs like this: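 Agonist mode, beta-lactamase reporter: fluorescence from LiveBLAzer B/G FRET substrate (2 h, room temperature) read after 16 h compound treatment at 37 C of VDR-bla cells, which were pre-incubated 4 h after seeding.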

The target is the same in assay [5]. Kind of assay: qHTS assay to identify small molecule antagonists of the vitamin D receptor (VDR) signaling pathway (AID 743223; active means well fitted inhibition curve with a large enough effect in the signal ratio in the repeat runs, not every such curve was filed as active; the % refers to the signal ratio; further: potency means the concentration at half of the fitted maximal effect). The procedure, abridged: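 Inhibition of agonist-driven VDR signalling is scored in VDR-bla cells: 3 nM final 1alpha,25-dihydroxyvitamin D3 plus compound, 16 h at 37C, then beta-lactamase detection by FRET substrate fluorescence after 2 h.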

Assay [6] is described as follows: qHTS assay to identify small molecule agonists of the vitamin D receptor (VDR) signaling pathway - cell viability counter screen (AID 743224). Further: nearly all actives have a fitted effect of over 50% in size. Further: potency means the concentration at half of the fitted maximal effect. In short, it runs like this:
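Counter screen run in the same wells as the VDR-bla reporter assay: CellTiter-Glo luminescence, 30 min at room temperature, after 16 h compound treatment at 37C of cells pre-plated for 4 h.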

Assay [7] can be described thus: qHTS assay to identify small molecule antagonists of the vitamin D receptor (VDR) signaling pathway - cell viability counter screen (AID 743225). Further: nearly all actives have a fitted effect of over 50% in size. Further: potency means the concentration at half of the fitted maximal effect. In short, it runs like this: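 Compounds were pinned onto VDR-bla HEK 293T cells together with 1-alpha,25-dihydroxyvitamin D3 at 3 nM final. After 16 h at 37C and 5% CO2 plus the reporter readout, cell viability was measured by CellTiter-Glo luminescence (30 min, room temperature).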

Assay [8] is described as follows: qHTS assay to identify small molecule agonists of the endoplasmic reticulum stress response signaling pathway (AID 1159516; active means well fitted activation curve with a large enough effect in the signal ratio in the repeat runs, not every such curve was filed as active; the % refers to the signal ratio). The procedure, abridged:
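Ratiometric FRET readout (405 nm excitation; 460 and 530 nm emission) of a beta-lactamase gene driven by the ER stress response element, after 2 hr substrate loading. HeLa ESRE-bla cells were seeded overnight and treated with compounds for only 5 hr at 37 C.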

A short description of assay [9]: qHTS assay to identify small molecule agonists of the endoplasmic reticulum stress response signaling pathway - cell viability counter screen (AID 1159517; calls by dose curve; further: nearly all actives have a fitted effect of over 50% in size; further: potency means the concentration at half of the fitted maximal effect). The procedure, abridged:
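Cytotoxicity of test compounds toward ESRE-bla HeLa cells was assessed after 5 hr exposure. The luminescent CellTiter-Glo signal was measured 30 min after reagent addition.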

Assay [10] can be described thus: qHTS assay to identify small molecule antagonists of the retinoid-related orphan receptor gamma (ROR-gamma) signaling pathway - cell viability counter screen (AID 1159520). Further: nearly all actives have a fitted effect of over 50% in size. Further: potency means the concentration at half of the fitted maximal effect. In short, it runs like this:
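Tet-on ROR gamma CHO cells (1,000/well) were plated 4 hr, given compounds in DMSO for 2 hr at 37 C, then induced with 1 uM final doxycycline for 16 hr. Viability was read as ATP by CellTiter-Glo luminescence after 30 min.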

In assay [11] the target is Nuclear receptor ROR-gamma (Homo sapiens) (UniProt P51449). As to the kind of experiment: qHTS assay to identify small molecule antagonists of the retinoid-related orphan receptor gamma (ROR-gamma) signaling pathway (AID 1159521). In short, it runs like this:
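Test compounds were applied to Tet-on RORγ CHO cells 2 h ahead of doxycycline hyclate (1 uM final). Luciferase reporter activity was quantified by luminescence after 16 h at 37 C and 5% CO2.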

Assay [12] is described as follows: qHTS assay to identify small molecule agonists of the AP-1 signaling pathway - cell viability counter screen (AID 1159525; calls by dose curve; further: nearly all actives have a fitted effect of over 55% in size). In short, it runs like this: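 Each titration point was normalised to DMSO and tetra n-octyl ammonium bromide controls. The read was Cell Titer Glo luminescence after 30 min at RT, following 5 h compound exposure of ME-180 AP-1-bla cells at 37 °C.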

Assay [13] is described as follows: qHTS assay to identify small molecule agonists of the AP-1 signaling pathway (AID 1159526; calls by dose curve).
Assay [14] concerns the target Retinoic acid receptor RXR-alpha (Homo sapiens) (UniProt P19793). As to the kind of experiment: qHTS assay to identify small molecule agonists of the RXR signaling pathway (AID 1159527; calls by dose curve; further: nearly all actives have a fitted effect of over 35% in size). In short, it runs like this: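 Using 9-cis retinoic acid as the reference agonist, chemicals were tested in HEK 293T cells […] for 16 hr; substrate loading lasted 2 hr at room temperature.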

Assay [15] in a line: qHTS assay to identify small molecule agonists of the peroxisome proliferator-activated receptor delta (PPARd) signaling pathway - cell viability counter screen (AID 743211). Further: nearly all actives have a fitted effect of over 55% in size. Further: potency means the concentration at half of the fitted maximal effect. The procedure, abridged:
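In the same wells used for beta-lactamase reporter measurement, cytotoxicity is scored by CellTiter-Glo. HEK293H PPARd-bla cells receive compound for 17 h at 37C following a 5 h settling period.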

Assay [16] has as its target Peroxisome proliferator-activated receptor delta (Homo sapiens) (UniProt Q03181). Kind of assay: qHTS assay to identify small molecule antagonists of the peroxisome proliferator-activated receptor delta (PPARd) signaling pathway (AID 743215; active means well fitted inhibition curve with a large enough effect in the signal ratio in the repeat runs, not every such curve was filed as active; the % refers to the signal ratio;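 further: cells stimulated with agonist L165041 at 300 nM final during compound exposure; series mostly up to about 62 µM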). The procedure, abridged: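 Agonist L165041 (300 nM final) added with compound to PPARd-bla HEK293H UAS-bla reporter cells; 17 h incubation at 37 C. Read-out: LiveBLAzer FRET substrate, 2 h at room temperature, fluorescence intensity.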

Assay [17] in a line: qHTS assay to identify small molecule antagonists of the farnesoid-X-receptor (FXR) signaling pathway - cell viability counter screen (AID 743221; active means well fitted cell-killing curve with a large enough effect in the repeat runs, not every such curve was filed as active; further: nearly all actives have a fitted effect of over 50% in size; further: potency means the concentration at half of the fitted maximal effect). In short, it runs like this: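 Here viability was scored by luminescence after CellTiter-Glo addition to wells already read for beta-lactamase. Prior treatment: compound plus CDCA (50 uM final), 16 h, 37 C, HEK 293T FXR-bla cells.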

Assay [18] concerns the target Bile acid receptor (Homo sapiens) (UniProt Q96RI1). As to the kind of experiment: qHTS assay to identify small molecule antagonists of the farnesoid-X-receptor (FXR) signaling pathway (AID 743217; active means well fitted inhibition curve with a large enough effect in the signal ratio in the repeat runs, not every such curve was filed as active; the % refers to the signal ratio). In short, it runs like this: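 Antagonist mode: chenodeoxycholic acid at 50 uM final stimulates a UAS-driven beta-lactamase reporter in HEK 293T FXR-bla cells during 16 h, 37C compound exposure. Read-out is FRET substrate fluorescence after 2 h at room temperature.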

The target is the same in assay [19]. Kind of assay: qHTS assay to identify small molecule agonists of the farnesoid-X-receptor (FXR) signaling pathway (AID 743220; active means well fitted activation curve with a large enough effect in the signal ratio in the repeat runs, not every such curve was filed as active; the % refers to the signal ratio). In short, it runs like this:
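FXR-UAS-bla HEK 293T cells carrying a UAS-driven beta-lactamase reporter were plated for 5 h at 37C/5% CO2, then exposed to DMSO-dissolved Tox21 10K compounds for 16 h at 37C. A LiveBLAzer B/G FRET substrate was loaded for 2 h at room temperature before fluorescence reading.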

Structures are written as SMILES. “And” between values parts separate entries of the source, which are not always exact repeats. Equal entries are not always repeated. Records with an inconclusive call do not appear. The source made the active and inactive calls. Unless noted, the call rests on the fitted dose curve; in most records, active means well fitted curve in the direction sought with a large enough effect in the repeat runs; inconclusive means weak or mixed curves; inactive means no such curve, though single readings can be large; an effect the other way counts as inactive or inconclusive.

Sequence of Bile acid receptor (Homo sapiens) (Q96RI1 whole entry, looked up): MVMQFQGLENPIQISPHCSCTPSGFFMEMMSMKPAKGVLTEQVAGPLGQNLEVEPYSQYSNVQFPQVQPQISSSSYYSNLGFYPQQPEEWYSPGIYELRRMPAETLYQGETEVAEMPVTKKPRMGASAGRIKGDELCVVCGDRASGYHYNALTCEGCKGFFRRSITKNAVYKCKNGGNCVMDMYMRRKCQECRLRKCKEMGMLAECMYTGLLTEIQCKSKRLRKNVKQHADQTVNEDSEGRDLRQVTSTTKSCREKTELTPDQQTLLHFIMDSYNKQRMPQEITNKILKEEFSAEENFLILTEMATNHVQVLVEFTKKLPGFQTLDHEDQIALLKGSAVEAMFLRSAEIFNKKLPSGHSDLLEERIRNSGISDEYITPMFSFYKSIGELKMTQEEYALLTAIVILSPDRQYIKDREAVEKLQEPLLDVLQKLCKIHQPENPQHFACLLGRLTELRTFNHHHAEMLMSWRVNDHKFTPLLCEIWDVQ
Sequence of Vitamin D3 receptor (Homo sapiens) (P11473 whole entry, looked up): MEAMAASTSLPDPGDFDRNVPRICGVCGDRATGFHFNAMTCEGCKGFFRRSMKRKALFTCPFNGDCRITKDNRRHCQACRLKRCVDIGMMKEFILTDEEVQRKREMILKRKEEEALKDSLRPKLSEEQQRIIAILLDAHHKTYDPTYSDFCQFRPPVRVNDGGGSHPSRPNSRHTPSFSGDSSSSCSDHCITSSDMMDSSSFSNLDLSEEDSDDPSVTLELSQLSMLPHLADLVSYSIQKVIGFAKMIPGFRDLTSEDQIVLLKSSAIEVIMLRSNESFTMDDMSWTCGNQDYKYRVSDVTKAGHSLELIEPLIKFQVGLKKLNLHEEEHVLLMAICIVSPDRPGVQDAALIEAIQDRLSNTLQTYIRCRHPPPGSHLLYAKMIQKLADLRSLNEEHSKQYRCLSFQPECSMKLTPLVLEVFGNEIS
Sequence of Retinoic acid receptor RXR-alpha (Homo sapiens) (P19793 whole entry, looked up): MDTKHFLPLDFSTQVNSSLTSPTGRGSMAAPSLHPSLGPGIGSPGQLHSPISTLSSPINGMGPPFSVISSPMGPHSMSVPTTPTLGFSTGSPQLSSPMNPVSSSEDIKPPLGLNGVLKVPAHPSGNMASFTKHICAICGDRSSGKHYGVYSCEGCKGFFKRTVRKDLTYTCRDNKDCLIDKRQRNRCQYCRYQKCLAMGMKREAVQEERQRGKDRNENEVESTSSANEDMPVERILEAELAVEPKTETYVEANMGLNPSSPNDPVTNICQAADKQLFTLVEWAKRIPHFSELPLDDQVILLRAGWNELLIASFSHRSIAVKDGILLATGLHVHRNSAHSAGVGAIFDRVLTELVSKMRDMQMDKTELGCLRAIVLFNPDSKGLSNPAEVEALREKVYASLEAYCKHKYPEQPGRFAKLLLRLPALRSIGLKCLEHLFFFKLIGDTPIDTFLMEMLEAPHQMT
Sequence of Peroxisome proliferator-activated receptor delta (Homo sapiens) (Q03181 whole entry, looked up): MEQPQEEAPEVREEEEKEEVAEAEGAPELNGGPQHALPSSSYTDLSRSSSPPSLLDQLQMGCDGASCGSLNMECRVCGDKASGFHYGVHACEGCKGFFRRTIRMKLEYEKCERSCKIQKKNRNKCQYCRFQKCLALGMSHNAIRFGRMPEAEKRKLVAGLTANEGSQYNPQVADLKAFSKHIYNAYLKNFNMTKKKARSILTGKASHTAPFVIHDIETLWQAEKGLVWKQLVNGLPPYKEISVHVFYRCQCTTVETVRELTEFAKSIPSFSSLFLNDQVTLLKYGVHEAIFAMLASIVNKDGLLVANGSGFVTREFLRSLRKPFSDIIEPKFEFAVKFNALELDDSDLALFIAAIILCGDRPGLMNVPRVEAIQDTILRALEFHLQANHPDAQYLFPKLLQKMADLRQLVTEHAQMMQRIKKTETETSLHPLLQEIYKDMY

With `CC(C)c1ccc(NC(=O)N(C)C)cc1`, the outcome in assay [1] and in assay [4] was inactive. The Potency result in [2], in [3], in assay [5], in assay [6], in [7] and in [8] was “inactive” each time. In addition, the Potency result in [9], in assay [10], in assay [11], in assay [12], in [13] and in assay [14] was “inactive” in each case.

Turning to `CCC1(CC)C(=O)NC(=O)NC1=O`, the Potency entry in assay [15], in assay [2], in [16], in assay [3], in assay [17] and in assay [5] was “inactive” in each case. Further, the Potency result in [6], in assay [8], in [10], in assay [11], in [12] and in assay [13] was “inactive” each time. The Potency result in assay [14] is “inactive”. The compound was called inactive in [1].

Turning to `CC(=O)OC(c1ccccc1)C(Cl)(Cl)Cl` (centres undefined), the Potency result in [15], in assay [2], in assay [16], in [18], in assay [3] and in assay [6] was “inactive” throughout. The Potency entry in assay [8], in [9], in assay [10], in [11], in assay [12] and in assay [13] was “inactive” throughout. In addition, the Potency entry in [14] is “inactive”. For the same compound, the call in assay [1], in [19] and in [4] was inactive.

With `C[CH2][Hg][S]c1ccccc1C(=O)O`, the Potency was 871 nM (active) and 2.11 µM (active) in assay [15]; 2.19 µM (active) and 1.68 µM (active) in assay [2]; 1.55 µM (active) and 2.66 µM (active) in [3]; 6.92 µM (active) and 4.22 µM (active) in assay [17]; 3.38 µM (active) in assay [5]; 1.23 µM (active) and 2.11 µM (active) in assay [6]. Moreover, the Potency in assay [7] was 3.47 µM (active) and 4.25 µM (active); in assay [9], 6.74 µM (active); in assay [10], 1.09 µM (active) and 1.68 µM (active). In addition, in assay [4], the result was inactive.

With `Cc1cnc(C2=NC(C)(C(C)C)C(=O)N2)c(C(=O)O)c1` (centres undefined), the call in [1] and in assay [4] was inactive. For the same compound, the Potency entry in assay [2], in assay [16], in [3], in assay [5], in assay [6] and in assay [7] was “inactive” each time. Moreover, the Potency result in assay [8], in assay [9], in [10], in [11], in [12] and in assay [13] was “inactive” throughout.

Regarding `CC(C)(C)NCC(O)c1ccccc1Cl` (centres undefined), the Potency result in assay [2], in assay [3], in assay [17], in [6], in assay [7] and in [8] was “inactive” in each case. The Potency entry in assay [9], in [10], in [11], in assay [12], in [13] and in assay [14] was “inactive” throughout. For the same compound, in assay [19], the call was inactive.

`ClCc1ccccc1Cl`: the Potency result in assay [18], in assay [3], in assay [17], in [6], in assay [7] and in [8] was “inactive” in each case. In addition, the Potency result in [9], in assay [10], in assay [11], in assay [12], in assay [13] and in [14] was “inactive” each time. Also, the call in assay [19] and in [4] was inactive.

As to `C=CCc1ccc(OC(=O)Cc2ccccc2)c(OC)c1`, the Potency entry in [15], in assay [2], in assay [3], in assay [17], in [6] and in assay [7] was “inactive” each time. Also, the Potency result in assay [8], in [9], in assay [10], in [11], in [12] and in assay [13] was “inactive” throughout. The compound was called inactive in assay [1] and in assay [4].
